Results as given in PubChem BioAssay (NCI).
The panel holds about 83,000 compounds, 20% with a hit somewhere; the sample as a whole holds those more often.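 Step 1: grow cells in 96-well plates. Step 2: add test compound at a single concentration. Step 3: incubate 48 h. Step 4: record percent growth.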 Unmarked numbers belong to inactive results. The source made the active and inactive calls. How the source made its calls: active means growth percent below 10; inactive means the rest.

Experiments:
Test in all cases: NCI-60 one-dose screen, 48 h (100 = growth as untreated, 0 = no growth, -100 = all killed)
Settings in all cases: 10 µM unless noted
DU-145 prostate = tested on: DU-145 prostate
K-562 leukemia = tested on: K-562 leukemia
MALME-3M melanoma = tested on: MALME-3M melanoma
MDA-MB-231 breast = tested on: MDA-MB-231 breast
RXF 393 renal = tested on: RXF 393 renal
SF-268 CNS = tested on: SF-268 CNS
SF-295 CNS = tested on: SF-295 CNS
SF-539 CNS = tested on: SF-539 CNS
UACC-257 melanoma = tested on: UACC-257 melanoma
M14 melanoma = tested on: M14 melanoma
HCT-15 colon = tested on: HCT-15 colon
HT29 colon = tested on: HT29 colon
SNB-19 CNS = tested on: SNB-19 CNS
U251 CNS = tested on: U251 CNS
PC-3 prostate = tested on: PC-3 prostate
SK-MEL-5 melanoma = tested on: SK-MEL-5 melanoma
UACC-62 melanoma = tested on: UACC-62 melanoma
LOX IMVI melanoma = tested on: LOX IMVI melanoma
SK-MEL-28 melanoma = tested on: SK-MEL-28 melanoma
SNB-75 CNS = tested on: SNB-75 CNS

SMILES | growth (DU-145 prostate) | growth (K-562 leukemia) | growth (MALME-3M melanoma) | growth (MDA-MB-231 breast) | growth (RXF 393 renal) | growth (SF-268 CNS) | growth (SF-295 CNS) | growth (SF-539 CNS) | growth (UACC-257 melanoma) | growth (M14 melanoma) | growth (HCT-15 colon) | growth (HT29 colon) | growth (SNB-19 CNS) | growth (U251 CNS) | growth (PC-3 prostate) | growth (SK-MEL-5 melanoma) | growth (UACC-62 melanoma) | growth (LOX IMVI melanoma) | growth (SK-MEL-28 melanoma) | growth (SNB-75 CNS)
NC(=O)C(Br)c1ccccc1 (centres undefined) | 103% | 84.3% | 74.9% | 87.8% | 104% | 79.6% | 97% | 109% | 83.3% | 73.3% | 58% | 86.2% | 90.6% | 86.8% | 94.3% | 82.9% | 88% | 56.8% | 97.2% | –
CC1=C(CNO)C2=C(C)C3(CC3)[C@@](C)(O)C(=O)C2=C1 | 4.97% (active) | 88.4% | -62.6% (active) | 10.3% | -70.3% (active) | 0.784% (active) | -4.83% (active) | -35.3% (active) | -24.3% (active) | 26.8% | – | 41.4% | 4.3% (active) | -13.6% (active) | 5.59% (active) | -67.4% (active) | 28.7% | 52.8% | 50.2% | -58.8% (active)
CC1=C(CCCNS(C)(=O)=O)C2=C(C)C3(CC3)[C@@](C)(O)C(=O)C2=C1 | 4.13% (active) | 106% | -63.1% (active) | -3.41% (active) | -75.6% (active) | 8.41% (active) | 2.69% (active) | -38.6% (active) | – | -51.3% (active) | 4.29% (active) | -2.04% (active) | 8.19% (active) | 1.79% (active) | 6.58% (active) | -89.8% (active) | -52.7% (active) | 2.21% (active) | -28.4% (active) | -60.6% (active)
N#C[Se]Cc1cc(-c2ccccc2)n(-c2ccc(S(N)(=O)=O)cc2)n1 | -85.6% (active) | 4.33% (active) | -47% (active) | -68.3% (active) | -3.45% (active) | -59.8% (active) | -55.8% (active) | – | -70.2% (active) | -62.2% (active) | 4.73% (active) | -27% (active) | -100% (active) | -61.2% (active) | -13.1% (active) | -76.6% (active) | -9.79% (active) | -69.4% (active) | – | -38.3% (active)
CCCCCCCCCCCCCCCCCC1OC[C@@H](COC(=O)O[C@@H](C(=O)O[C@H]2C[C@@]3(O)[C@@H](OC(=O)c4ccccc4)[C@@H]4[C@]5(OC(C)=O)CO[C@@H]5C[C@H](O)[C@@]4(C)C(=O)[C@H](OC(C)=O)C(=C2C)C3(C)C)[C@@H](NC(=O)c2ccccc2)c2ccccc2)O1 (some centres undefined) | 45.1% | 46.6% | 50.5% | 60.5% | 63.1% | 66% | 61% | 51.9% | 69.8% | 38.8% | – | 18.2% | 62.1% | 58% | 46.6% | 75.7% | 58.7% | – | 59% | 50.2%
C[N+]12CN3CN(CN(C3)C1)C2 | 119% | 198% | 111% | 133% | 111% | 106% | 117% | 102% | – | 103% | 110% | 99.3% | – | 100% | 81.3% | 112% | 104% | 99.7% | – | 46.8%
COc1cc2c(cc1OCCCn1c(-c3ccccn3)nc3ccccc31)N=C[C@@H]1CCCN1C2=O | 26% | 17.4% | -9.03% (active) | 6.19% (active) | -11.8% (active) | 10.4% | -3.07% (active) | 14.3% | – | 10.5% | -22.7% (active) | -26.7% (active) | 27.2% | -44% (active) | 12.8% | -69.7% (active) | -75.9% (active) | -7.37% (active) | 5.44% (active) | 23.3%
